Among all 5,500 compounds or so, about 2,000 (36%) were called active. Not shown: some 18% with an inconclusive outcome. Cut-off read from the data, not from the text of the source: active = normalized growth mostly below about 0.91 (no sharp cut-off); inconclusive = no clear call, values can overlap the other calls; inactive = mostly above about 0.92. The list shows a part of the results.
Assay: chemical genetic growth profiling, strain panel (AID 1159580);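 note: tested at 20 µM; growth read once vehicle control cultures reached saturation at 30 °C; 1 = growth at the plate median or of vehicle wells; lower values mean less growth of the strain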
Conditions: growth OD

Measured: normalized growth

CC1=C(/C=C/C(C)=C/C=C/C(C)=C/CO)C(C)(C)CCC1
inactive: S. cerevisiae deletion strains, locus YJR043C, strain POL32, stronger effect = lower value 0.985 | S. cerevisiae deletion strains, locus YJR066W, strain TOR1, stronger effect = lower value 0.94 | S. cerevisiae deletion strains, locus YKL009W, strain mrt4, stronger effect = lower value 0.993 | S. cerevisiae deletion strains, locus YKL068W, stronger effect = lower value 0.997 | S. cerevisiae deletion strains, locus YKL085W, strain MDH1 (second series), stronger effect = lower value 0.972 | S. cerevisiae deletion strains, locus YKL085W, strain MDH1, stronger effect = lower value 0.972 | S. cerevisiae deletion strains, locus YKL160W, strain elf1, stronger effect = lower value 1.04 | S. cerevisiae deletion strains, locus YKL190W, strain CNB1, stronger effect = lower value 0.991 | S. cerevisiae deletion strains, locus YKR001C, strain vps1, stronger effect = lower value 0.984 | S. cerevisiae deletion strains, locus YKR026C, strain gcn3, stronger effect = lower value 1.02 | S. cerevisiae deletion strains, locus YKR091W, strain srl3, stronger effect = lower value 1.01 | S. cerevisiae deletion strains, locus YLL001W, strain dnm1, stronger effect = lower value 0.975 | S. cerevisiae deletion strains, locus YLL026W, stronger effect = lower value 1.03 | S. cerevisiae deletion strains, locus YLL041C, strain sdh2, stronger effect = lower value 0.99 | S. cerevisiae deletion strains, locus YLR027C, strain aat2, stronger effect = lower value 1.01 | S. cerevisiae deletion strains, locus YLR039C, strain RIC1, stronger effect = lower value 1.01 | S. cerevisiae deletion strains, locus YLR058C, strain SHM2, stronger effect = lower value 0.976 | S. cerevisiae deletion strains, locus YLR102C, strain apc9, stronger effect = lower value 1 | S. cerevisiae deletion strains, locus YLR113W, strain HOG1, stronger effect = lower value 1 | S. cerevisiae deletion strains, locus YLR221C, strain rsa3, stronger effect = lower value 0.973 | S. cerevisiae deletion strains, locus YLR258W, strain gsy2, stronger effect = lower value 1.03 | S. cerevisiae deletion strains, locus YLR262C, strain YPT6 (second series), stronger effect = lower value 0.972 | S. cerevisiae deletion strains, locus YLR262C, strain YPT6, stronger effect = lower value 0.934 | S. cerevisiae deletion strains, locus YLR268W, strain sec22, stronger effect = lower value 1 | S. cerevisiae deletion strains, locus YLR320W, strain mms22, stronger effect = lower value 0.972 | S. cerevisiae deletion strains, locus YLR330W, strain CHS5, stronger effect = lower value 1 | S. cerevisiae deletion strains, locus YLR342W, strain FKS1 (second series), stronger effect = lower value 1.1 | S. cerevisiae deletion strains, locus YLR342W, strain FKS1, stronger effect = lower value 1.03 | S. cerevisiae deletion strains, locus YLR357W, strain rsc2, stronger effect = lower value 1.01 | S. cerevisiae deletion strains, locus YLR370C, strain arc18, stronger effect = lower value 1.01 | S. cerevisiae deletion strains, locus YLR371W, strain rom2, stronger effect = lower value 1.02 | S. cerevisiae deletion strains, locus YLR384C, strain iki3, stronger effect = lower value 1.01 | S. cerevisiae deletion strains, locus YLR418C, strain cdc73, stronger effect = lower value 0.965 | S. cerevisiae deletion strains, locus YML016C, strain PPZ1, stronger effect = lower value 0.998 | S. cerevisiae deletion strains, locus YML032C, strain rad52, stronger effect = lower value 1.01 | S. cerevisiae deletion strains, locus YML120C, strain ndi1, stronger effect = lower value 1 | S. cerevisiae deletion strains, locus YML124C, strain tub3, stronger effect = lower value 0.996 | S. cerevisiae deletion strains, locus YMR058W, strain fet3, stronger effect = lower value 0.998 | S. cerevisiae deletion strains, locus YMR078C, strain ctf18, stronger effect = lower value 1 | S. cerevisiae deletion strains, locus YMR125W, strain sto1, stronger effect = lower value 1.02 | S. cerevisiae deletion strains, locus YMR129W, stronger effect = lower value 1.02 | S. cerevisiae deletion strains, locus YMR205C, strain PFK2, stronger effect = lower value 0.96 | S. cerevisiae deletion strains, locus YMR223W, strain ubp8, stronger effect = lower value 0.998 | S. cerevisiae deletion strains, locus YMR231W, strain pep5, stronger effect = lower value 0.997 | S. cerevisiae deletion strains, locus YMR307W, strain GAS1, stronger effect = lower value 0.982 | S. cerevisiae deletion strains, locus YNL067W, strain RPL9B, stronger effect = lower value 0.962 | S. cerevisiae deletion strains, locus YNL071W, strain lat1, stronger effect = lower value 1.03 | S. cerevisiae deletion strains, locus YNL183C, strain NPR1, stronger effect = lower value 0.938 | S. cerevisiae deletion strains, locus YNL209W, strain ssb2, stronger effect = lower value 1.02 | S. cerevisiae deletion strains, locus YNL233W, strain BNI4, stronger effect = lower value 0.974 | S. cerevisiae deletion strains, locus YNL248C, strain rpa49, stronger effect = lower value 1.09 | S. cerevisiae deletion strains, locus YNL250W, strain rad50, stronger effect = lower value 0.982 | S. cerevisiae deletion strains, locus YNL271C, strain bni1, stronger effect = lower value 1.01 | S. cerevisiae deletion strains, locus YNL298W, strain CLA4, stronger effect = lower value 1.01 | S. cerevisiae deletion strains, locus YNL307C, strain MCK1, stronger effect = lower value 1.01 | S. cerevisiae deletion strains, locus YNL322C, strain KRE1 (second series), stronger effect = lower value 1.05 | S. cerevisiae deletion strains, locus YNR049C, strain mso1, stronger effect = lower value 1.01 | S. cerevisiae deletion strains, locus YNR052C, strain pop2, stronger effect = lower value 1.01 | S. cerevisiae deletion strains, locus YOL006C, strain TOP1, stronger effect = lower value 0.929 | S. cerevisiae deletion strains, locus YOL012C, strain htz1 0.793 | S. cerevisiae deletion strains, locus YOL147C, strain pex11, stronger effect = lower value 0.994 | S. cerevisiae deletion strains, locus YOR001W, strain rrp6, stronger effect = lower value 0.983 | S. cerevisiae deletion strains, locus YOR061W, strain CKA2, stronger effect = lower value 0.961 | S. cerevisiae deletion strains, locus YOR069W, strain VPS5, stronger effect = lower value 1.01 | S. cerevisiae deletion strains, locus YOR070C, strain gyp1, stronger effect = lower value 1 | S. cerevisiae deletion strains, locus YOR080W, strain dia2, stronger effect = lower value 1.01 | S. cerevisiae deletion strains, locus YOR083W, strain WHI5, stronger effect = lower value 0.988 | S. cerevisiae deletion strains, locus YOR106W, strain vam3, stronger effect = lower value 1 | S. cerevisiae deletion strains, locus YOR136W, strain idh2, stronger effect = lower value 0.992 | S. cerevisiae deletion strains, locus YOR144C, strain elg1, stronger effect = lower value 1 | S. cerevisiae deletion strains, locus YOR184W, strain ser1, stronger effect = lower value 1.01 | S. cerevisiae deletion strains, locus YOR231W, strain MKK1, stronger effect = lower value 0.988 | S. cerevisiae deletion strains, locus YOR265W, strain rbl2, stronger effect = lower value 1 | S. cerevisiae deletion strains, locus YOR270C, strain vph1, stronger effect = lower value 0.848 | S. cerevisiae deletion strains, locus YOR290C, strain snf2, stronger effect = lower value 1.05 | S. cerevisiae deletion strains, locus YOR316C, strain cot1, stronger effect = lower value 1 | S. cerevisiae deletion strains, locus YPL051W, strain arl3, stronger effect = lower value 1.04 | S. cerevisiae deletion strains, locus YPL055C, strain LGE1, stronger effect = lower value 0.873 | S. cerevisiae deletion strains, locus YPL078C, strain atp4, stronger effect = lower value 1.02 | S. cerevisiae deletion strains, locus YPL106C, strain sse1, stronger effect = lower value 1.13 | S. cerevisiae deletion strains, locus YPL240C, strain hsp82, stronger effect = lower value 1.01 | S. cerevisiae deletion strains, locus YPL256C, strain CLN2, stronger effect = lower value 1.04 | S. cerevisiae deletion strains, locus YPR119W, strain clb2, stronger effect = lower value 1 | S. cerevisiae deletion strains, locus YPR141C, strain kar3, stronger effect = lower value 0.997 | S. cerevisiae deletion strains, locus YPR163C, strain tif3, stronger effect = lower value 0.998 | S. cerevisiae deletion strains, locus YPR167C, strain met16, stronger effect = lower value 1 | S. cerevisiae deletion strains, strain wtn01, stronger effect = lower value 1.03 | S. cerevisiae strains, strain wild type, stronger effect = lower value 0.979
